Reference: PubChem BioAssay
Active and inactive are the calls of the source. Unless noted, how the calls were made is not given here.

Legend:
[1] = tested on: Wnt5a (protein binding on small-molecule microarray); assay: Wnt5a binders on small-molecule microarray, primary screen, biophysical, 635/667 nm fluorescence (AID 1142); details: 635 nm fluorescence, higher = more signal;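 further: fluorescence read at 667 nm with signal to noise per printed feature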
[2] = cell viability in Huh7 cells, primary screen, cytotoxicity control for HCV replication inhibitor project, CellTiter-Glo luminescence, basal, 48 h (AID 1143); details: Huh7 HCV replicon, higher = more signal, called active from +8 up or from −8 down;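 further: Huh7 hepatoma cells carrying a hepatitis C replication reporter with no stimulus; test concentration not given here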
[3] = P. aeruginosa biofilm formation inhibitors, primary screen, PAO1 strain, BacTiter-Glo luminescence, LB-PBS (AID 1144); details: 12 h, higher = more signal
[4] = CREB reporter modulators without forskolin, primary screen, cell-based, PC12, CRE-LacZ reporter, unstimulated (AID 1145); details: no forskolin, luminescence, 4.5 h, higher = more signal, called active from +8 up or from −8 down
[5] = CREB reporter modulators under forskolin, primary screen, cell-based, PC12, CRE-LacZ reporter, forskolin-stimulated (AID 1146); details: luminescence, 4.5 h, higher = more signal, called active from +8 up or from −8 down;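 further: PC12 cells with 6xCRE LacZ reporter stimulated by forskolin 10 µM; beta-galactosidase reporter signal reflecting CREB driven transcription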
[6] = molecular target: Streptavidin (Streptomyces avidinii) (UniProt P22629); assay: streptavidin binders on small-molecule microarray, primary screen, artefact control for SMM compound annotation, biophysical, 635/667 nm fluorescence (AID 1147); details: streptavidin binding, higher = more signal;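 further: signal reflects streptavidin binding to arrayed compounds as a control protein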
[7] = small-molecule binders of probe aInhba, primary screen, biochemical, small-molecule microarray, 635/667 nm fluorescence (AID 1148); details: higher = more signal;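 further: score merges 667nm spot fluorescence with signal-to-noise for antibody binding to printed compounds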
Torsin-1A (Homo sapiens) [8] = molecular target: Torsin-1A (Homo sapiens) (UniProt O14656); assay: torsin A binders from cell lysate, primary screen, small-molecule microarray, wild-type, 635/667 nm (AID 1149); details: COS7 hTOR1A-WT lysate, 635 nm fluorescence, higher = more signal
Torsin-1A (Homo sapiens) [9] = molecular target: Torsin-1A (Homo sapiens) (UniProt O14656); assay: small-molecule binders of mutant TOR1A in lysate, primary screen, cell lysate, small-molecule microarray, COS7 lysate, 635/667 nm fluorescence (AID 1150); details: COS7 hTOR1A mutant lysate, 635 nm fluorescence, higher = more signal;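 further: score pools 667 nm emission and signal to noise measuring lysate protein binding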
[10] = tested on: Sonic hedgehog protein (Shh); assay: small-molecule binders of Shh protein, primary screen, biochemical, small-molecule microarray, 635/667 nm fluorescence (AID 1151); details: small-molecule microarray binding, 635 nm fluorescence; higher = more signal;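 further: Shh protein binding to compounds spotted on small-molecule microarray slides; score combines spot fluorescence intensity with signal-to-noise across triplicate slides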
[11] = E. coli DRC41 culture turbidity changes, primary screen, E. coli filamentation inducer project, strain DRC41, OD650, 48 h (AID 1152);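 further: E. coli MC1000 strain DRC41 lacking acrAB efflux pump and sulA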; details: E. coli DRC41 (acrAB sulA), higher = more signal, called active from +8 up or from −8 down
[12] = small-molecule binders of probe aLefty1, primary screen, biochemical, small-molecule microarray, 635/667 nm fluorescence (AID 1153); details: higher = more signal;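 further: score merges spot fluorescence with signal-to-noise ratio from the scanned slide images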
[13] = PSAC antagonists in infected red cells, primary screen, cell-based, P. falciparum Indochina, OD700, 1 h (AID 1154); details: P. falciparum Indochina infected RBC osmotic lysis, higher = more signal, called active from +8 up or from −8 down
[14] = PSAC antagonists in infected red cells, primary screen, cell-based, P. falciparum Indochina, OD700, 2 h (AID 1155);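 further: lysis reports solute entry through the parasite surface anion channel PSAC; channel blockers reduce lysis of infected cells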; details: P. falciparum Indochina infected erythrocytes, osmotic lysis OD700; higher = more signal, called active from +8 up or from −8 down
[15] = osmotic lysis modulators in infected erythrocytes, primary screen, PSAC antagonist project, cell-based, P. falciparum Indochina, OD700, 3 h (AID 1156); details: higher = more signal, called active from +8 up or from −8 down
[16] = PSAC antagonists in infected red cells, primary screen, cell-based, P. falciparum Indochina, OD700, 18 h (AID 1157); details: P. falciparum Indochina infected erythrocytes, osmotic lysis OD700, 18 h; higher = more signal, called active from +8 up or from −8 down
[17] = modulators of S6 phosphorylation in cells, primary screen, cell-based, A549, cytoblot, luminescence, serum-stimulated (AID 1158); details: A549 phospho-S6 cytoblot, 5 h, higher = more signal;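 further: serum-stimulated A549 lung adenocarcinoma cells; signal is phosphorylated S6 detected by cytoblot immunostaining with HRP secondary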
[18] = molecular target: NADPH oxidase 2 (Homo sapiens) (UniProt P04839); assay: NOX2-dependent H2O2 signal modulators, primary screen, NOX inhibitor project, cell-based, HEK293-NOX2, PMA-stimulated, Amplex Red fluorescence (AID 1159); details: 45 min, higher = more signal, called active from +8 up or from −8 down; further: test concentration not given here
[19] = molecular target: NADPH oxidase 4 (Homo sapiens) (UniProt Q9NPH5); assay: NOX4-dependent H2O2 signal modulators, primary screen, NOX inhibitor project, cell-based, HEK293-NOX4, tetracycline-induced, Amplex Red fluorescence (AID 1160); details: 45 min, higher = more signal, called active from +8 up or from −8 down
[20] = molecular target: NADPH oxidase 5 (Homo sapiens) (UniProt Q96PH1); assay: NOX5-dependent H2O2 signal modulators, primary screen, NOX inhibitor project, cell-based, HEK293-NOX5, Amplex Red fluorescence (AID 1161); details: HEK293-NOX5, ionomycin, 45 min, higher = more signal
NADPH oxidase 5 (Homo sapiens), sequence (Q96PH1 whole entry, looked up): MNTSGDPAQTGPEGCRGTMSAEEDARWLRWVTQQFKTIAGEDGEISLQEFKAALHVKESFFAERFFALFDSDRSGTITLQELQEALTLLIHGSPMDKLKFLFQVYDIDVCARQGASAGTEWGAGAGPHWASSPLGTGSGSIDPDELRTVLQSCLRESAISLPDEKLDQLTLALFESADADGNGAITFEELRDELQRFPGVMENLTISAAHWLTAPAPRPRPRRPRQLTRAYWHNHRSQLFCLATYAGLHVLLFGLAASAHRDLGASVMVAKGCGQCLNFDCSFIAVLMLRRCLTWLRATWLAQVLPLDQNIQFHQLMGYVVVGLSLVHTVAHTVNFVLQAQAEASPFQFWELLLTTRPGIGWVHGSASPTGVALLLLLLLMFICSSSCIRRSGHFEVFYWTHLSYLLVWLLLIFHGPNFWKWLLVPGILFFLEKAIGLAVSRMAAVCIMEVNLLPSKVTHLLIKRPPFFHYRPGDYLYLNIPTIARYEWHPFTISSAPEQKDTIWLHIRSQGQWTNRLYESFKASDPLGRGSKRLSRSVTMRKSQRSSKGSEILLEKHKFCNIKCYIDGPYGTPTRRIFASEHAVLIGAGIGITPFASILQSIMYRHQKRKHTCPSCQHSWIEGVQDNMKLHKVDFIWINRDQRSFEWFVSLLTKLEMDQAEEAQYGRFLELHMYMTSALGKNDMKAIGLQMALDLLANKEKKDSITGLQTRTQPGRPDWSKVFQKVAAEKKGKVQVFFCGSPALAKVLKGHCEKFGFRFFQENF

Streptavidin (Streptomyces avidinii), sequence (P22629 whole entry, looked up): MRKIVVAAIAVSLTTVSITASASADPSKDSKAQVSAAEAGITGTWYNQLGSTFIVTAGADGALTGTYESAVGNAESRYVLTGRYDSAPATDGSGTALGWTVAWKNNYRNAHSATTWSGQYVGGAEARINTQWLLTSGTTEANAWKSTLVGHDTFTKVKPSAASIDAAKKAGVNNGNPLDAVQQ
Torsin-1A (Homo sapiens), sequence (O14656 whole entry, looked up): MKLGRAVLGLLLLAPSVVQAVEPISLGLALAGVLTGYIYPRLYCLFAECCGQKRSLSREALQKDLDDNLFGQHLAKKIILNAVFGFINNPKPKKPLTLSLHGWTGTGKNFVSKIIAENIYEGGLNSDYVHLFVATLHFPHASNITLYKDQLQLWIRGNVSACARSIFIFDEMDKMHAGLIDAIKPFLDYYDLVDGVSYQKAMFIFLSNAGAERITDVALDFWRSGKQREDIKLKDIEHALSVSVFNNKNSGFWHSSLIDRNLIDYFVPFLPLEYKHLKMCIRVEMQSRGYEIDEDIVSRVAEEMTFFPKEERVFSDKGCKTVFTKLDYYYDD
NADPH oxidase 4 (Homo sapiens), sequence (Q9NPH5 whole entry, looked up): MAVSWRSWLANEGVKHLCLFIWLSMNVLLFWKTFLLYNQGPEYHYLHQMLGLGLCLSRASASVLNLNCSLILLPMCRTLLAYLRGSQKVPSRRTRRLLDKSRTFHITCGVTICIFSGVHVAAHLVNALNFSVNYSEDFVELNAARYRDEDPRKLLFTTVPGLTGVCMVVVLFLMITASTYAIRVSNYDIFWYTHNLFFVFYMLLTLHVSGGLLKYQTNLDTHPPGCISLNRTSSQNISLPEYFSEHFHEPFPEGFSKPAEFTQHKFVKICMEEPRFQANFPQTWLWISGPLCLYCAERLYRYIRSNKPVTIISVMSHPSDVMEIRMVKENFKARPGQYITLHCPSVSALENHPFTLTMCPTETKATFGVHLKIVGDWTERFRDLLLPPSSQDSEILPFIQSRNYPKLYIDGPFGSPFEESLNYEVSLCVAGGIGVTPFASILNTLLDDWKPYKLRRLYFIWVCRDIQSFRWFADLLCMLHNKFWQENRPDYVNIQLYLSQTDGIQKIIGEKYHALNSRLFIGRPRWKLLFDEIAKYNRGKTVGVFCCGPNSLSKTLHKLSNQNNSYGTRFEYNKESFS
NADPH oxidase 2 (Homo sapiens), sequence (P04839 whole entry, looked up): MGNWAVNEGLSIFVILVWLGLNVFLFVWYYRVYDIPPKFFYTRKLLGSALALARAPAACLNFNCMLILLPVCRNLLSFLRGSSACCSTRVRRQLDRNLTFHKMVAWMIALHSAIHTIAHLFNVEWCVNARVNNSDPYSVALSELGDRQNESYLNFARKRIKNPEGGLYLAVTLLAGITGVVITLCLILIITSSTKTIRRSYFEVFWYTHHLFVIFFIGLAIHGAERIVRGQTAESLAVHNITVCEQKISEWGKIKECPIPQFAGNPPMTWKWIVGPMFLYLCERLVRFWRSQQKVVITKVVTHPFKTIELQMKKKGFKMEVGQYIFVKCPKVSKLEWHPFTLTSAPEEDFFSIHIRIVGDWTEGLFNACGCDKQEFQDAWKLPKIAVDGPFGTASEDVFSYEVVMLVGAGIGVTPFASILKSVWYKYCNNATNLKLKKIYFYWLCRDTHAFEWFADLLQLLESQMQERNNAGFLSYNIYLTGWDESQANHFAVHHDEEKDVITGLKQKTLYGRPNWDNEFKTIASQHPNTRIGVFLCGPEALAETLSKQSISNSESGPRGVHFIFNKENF

SMILES	composite z-score [1]	z-score [2]	z-score [3]	z-score [4]	z-score [5]	composite z-score [6]	composite z-score [7]	composite z-score (Torsin-1A (Homo sapiens) [8])	composite z-score (Torsin-1A (Homo sapiens) [9])	composite z-score [10]	z-score [11]	composite z-score [12]	z-score [13]	z-score [14]	z-score [15]	z-score [16]	z-score [17]	z-score [18]	z-score [19]	z-score [20]
O=C(CS)NCCCCCNC(=O)[C@H]1C[C@H]2C(=O)N[C@@H](Cc3ccccc3)C(=O)N2[C@H]1c1cccc(OCCO)c1	0.306	-0.178 (inactive)	-0.388 (inactive)	0.696 (inactive)	-0.0595 (inactive)	-0.304	0.0439	0.88	0.822	1.83	1.77 (inactive)	0.373	3.03 (inactive)	0.724 (inactive)	-2 (inactive)	0.425 (inactive)	0.9	1.69 (inactive)	1.34 (inactive)	0.687
O=C(NCC(O)CO)[C@@]1(Cc2ccccc2)COC(c2ccc(OCCCO)cc2)=N1 (stereo not given in full)	0.0149	-0.0858 (inactive)	0.741 (inactive)	0.895 (inactive)	-0.18 (inactive)	-0.131	0.124	-0.0598	0.0184	-0.342	0.712 (inactive)	-0.266	8.57 (active)	0.648 (inactive)	2.87 (inactive)	0.472 (inactive)	-0.404	-0.44 (inactive)	0.82 (inactive)	0.132
COc1cc(NN2C(C(O)c3ccccc3)C=CC3C(=O)N(c4ccccc4)C(=O)C32)cc(OC)c1OC (stereo not given)	0.421	-3.47 (inactive)	-0.525 (inactive)	0.433 (inactive)	-0.557 (inactive)	0.148	0.0829	0.179	0.989	0.89	-0.26 (inactive)	0.644	1.38 (inactive)	0.0862 (inactive)	0.86 (inactive)	-0.325 (inactive)	0.838	-3.61 (inactive)	-4.63 (inactive)	-7.16
CCCCCCCCCCC(O)C1C=CC2C(=O)N(c3ccccc3)C(=O)C2N1Nc1ccc([N+](=O)[O-])cc1 (stereo not given)	0.207	-2.71 (inactive)	-0.214 (inactive)	0.285 (inactive)	0.925 (inactive)	0.811	-0.0059	0.0415	0.227	0.358	-1.14 (inactive)	0.315	5.24 (inactive)	2.56 (inactive)	-1.8 (inactive)	2.11 (inactive)	-0.235	0.309 (inactive)	-0.243 (inactive)	0.627
Cc1ccc(N2C(=O)c3ccccc3[C@@H](C(=O)NC(C)C)[C@@H]2c2ccc(CO)cc2)nc1	0.635	-2.73 (inactive)	-1.83 (inactive)	0.351 (inactive)	0.807 (inactive)	-0.896	-0.104	-1.73	2.08	-0.473	0.358 (inactive)	-0.641	2.41 (inactive)	0.474 (inactive)	0.884 (inactive)	0.596 (inactive)	0.45	0.0802 (inactive)	-1.16 (inactive)	-2.61
CC(=O)NCCCC[C@@H]1NC(=O)[C@@H]2C[C@H](C(=O)NCCCCCC[N+](C)(C)C)[C@H](c3cccc(OCCO)c3)N2C1=O	0.505	-0.134 (inactive)	-0.445 (inactive)	-0.947 (inactive)	-0.75 (inactive)	-0.206	-0.0425	0.964	1.43	2.04	0.0924 (inactive)	0.156	2.99 (inactive)	0.591 (inactive)	-0.956 (inactive)	0.325 (inactive)	-0.507	1.09 (inactive)	0.91 (inactive)	0.593
Cc1ccc(N2C(=O)c3ccccc3[C@](C)(C(=O)NCCN3CCOCC3)[C@@H]2c2ccc(CO)cc2)nc1	-0.538	-0.28 (inactive)	-0.398 (inactive)	-0.258 (inactive)	-0.37 (inactive)	-0.932	-0.211	-2.51	-1.62	0.465	-0.285 (inactive)	-0.229	1.12 (inactive)	0.645 (inactive)	2.69 (inactive)	0.178 (inactive)	-0.113	1.86 (inactive)	0.236 (inactive)	0.286
O=C1OCC=C[C@H]2OC34C=CCN(CCN5CCOCC5)C(=O)[C@H]3N(CCCCCCO)C(=O)[C@@H]4[C@@H]12 (stereo not given in full)	0.0272	-0.39 (inactive)	1.73 (inactive)	0.862 (inactive)	-0.201 (inactive)	-0.278	-0.0604	0.135	-0.0406	0.572	-0.416 (inactive)	0.0253	4.96 (inactive)	1.32 (inactive)	1.21 (inactive)	0.404 (inactive)	1.07	1.51 (inactive)	-0.325 (inactive)	1.92
